Source: PubChem (The Scripps Research Institute Molecular Screening Center)
This is a sample that favours compounds with a hit; in the whole collection about 4.2% have one here.
hgDAF12 agonist: agonists of H. glycines DAF-12 nuclear receptor | HEK293 GAL4-hgDAF12 UAS-luciferase reporter, agonist luminescence; normalized to butyrate control | activation, % at 6.8 µM | 370,000 compounds, 1.8% hits | AID 687014;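 active = activation above a cutoff set at the mean of all screened compounds plus 3 SD, cut at about 10% in these data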;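 note: 0% = DMSO wells and 100% = sodium butyrate wells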
hcDAF-12 act: activators of H. contortus DAF-12 nuclear receptor; 370,000 compounds, 1.4% hits; activation, % at 6.8 µM; HEK293 hcDAF-12 lit1-tk-luc reporter, luminescence; 0% DMSO, 100% Δ7-dafachronic acid;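 active = activation above the mean of all tested compounds plus 3 SD, cut at about 5.5% in these data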;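 note: 100% = response to 3 µM Δ7-dafachronic acid high control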
ssDAF12 agonist: activates DAF-12 receptor from parasite S. stercoralis; AID 652126; activation, % at 6.8 µM; HEK293 ssDAF-12/GRIP1 lit1-tk-luc reporter, luminescence; % of 3 µM dafachronic acid response; 370,000 compounds, 1% hits;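 active = activation above the mean over all tested compounds plus 3 SD, cut at about 0.9% in these data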;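 note: 0% = DMSO-only wells and 100% = 3 µM delta7-dafachronic acid wells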
DAX1 StAR inh: inhibitors of DAX1 repression of SF-1 activated StAR promoter | 370,000 compounds, 1.1% hits | AID 652010 | HEK293T StAR-luciferase reporter, SF-1/DAX-1 repression relief | inhibition, % at 6.8 µM;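 active = inhibition above the mean over all tested compounds plus 3 SD, cut at about 3.6% in these data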;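 note: 0% = DAX-1 cells with DMSO and 100% = cells lacking DAX-1 with DMSO; higher inhibition means more luminescence from relief of DAX-1 repression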
SMARCA2 activ: activators of SMARCA2 function. MG213 cells, MMTV-luciferase reporter, dexamethasone, overnight. activation, % at 9.1 µM. 370,000 compounds, 1% hits. AID 652017; in the data active = activation above about 7.8%;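 note: 0% = vehicle wells and 100% = reference activator wells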
DAX1 inh confirm: NR0B1 (human) inhibition, confirmation. shares compounds with DAX1 StAR inh. 2,400 compounds, 87% hits. HEK293T StAR-promoter luciferase reporter, SF-1/DAX-1 repression. AID 652134. inhibition, % at 6.8 µM;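 active = inhibition above the average of every tested compound plus 3 SD, cut at about 3.8% in these data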;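 note: 0% = DAX-1 cells with DMSO and 100% = no DAX-1 control cells with DMSO; active compounds raise luminescence by relieving repression of the StAR reporter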
Target sequence (P51843 whole entry, looked up): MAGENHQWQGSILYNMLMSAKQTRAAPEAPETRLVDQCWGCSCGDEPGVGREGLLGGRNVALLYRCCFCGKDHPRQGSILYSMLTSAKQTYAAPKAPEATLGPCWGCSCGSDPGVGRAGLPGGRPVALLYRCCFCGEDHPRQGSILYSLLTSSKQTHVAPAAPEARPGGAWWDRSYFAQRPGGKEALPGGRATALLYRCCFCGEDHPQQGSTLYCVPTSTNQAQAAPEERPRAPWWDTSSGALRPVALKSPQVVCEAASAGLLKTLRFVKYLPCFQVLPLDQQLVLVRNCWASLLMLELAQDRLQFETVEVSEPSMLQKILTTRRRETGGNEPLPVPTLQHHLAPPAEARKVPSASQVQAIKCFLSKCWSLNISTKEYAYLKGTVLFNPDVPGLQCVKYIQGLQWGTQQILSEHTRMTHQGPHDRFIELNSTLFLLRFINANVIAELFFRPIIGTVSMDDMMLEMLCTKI
SF1 AF2mut Luc: counter-screen for DAX1 inhibitors: nonselective inhibitors with SF-1 AF2 mutant; shares compounds with DAX1 StAR inh; HEK293 StAR-luciferase, luminescence; inhibition, % at 6.8 µM; 2,400 compounds, 78% hits; AID 652136;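 active = inhibition above the mean of all tested compounds plus 3 SD, cut at about 3% in these data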;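 note: 0% = DAX-1 transfected cells with DMSO and 100% = cells without DAX-1 with DMSO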
Starred values were filed as active, the others as inactive.

What do the screens show for `CC(=O)c1cccc(-c2ccnc3c2CC(C(=O)NCc2ccccc2)O3)c1` (stereo unspecified)?
hgDAF12 agonist: -7; hcDAF-12 act: 0; ssDAF12 agonist: 0; DAX1 StAR inh: 4.8*; SMARCA2 activ: 5; DAX1 inh confirm: 12*; SF1 AF2mut Luc: -7

Results for COc1ccccc1NC(=O)c1ccc2c(=O)n3c(nc2c1)CCC3 ?
hgDAF12 agonist: 1; hcDAF-12 act: 0; ssDAF12 agonist: -1; DAX1 StAR inh: 0; SMARCA2 activ: -1

How did COc1ccccc1CCC[C@H](CCS(=O)(=O)C(C)C)CC1CCCCC1 do in these assays?
hgDAF12 agonist: 5; hcDAF-12 act: -2; ssDAF12 agonist: -1; DAX1 StAR inh: -1; SMARCA2 activ: -3

Results for COc1cccc(C(=O)Nc2nnc(SCC(=O)Nc3ccc(NC(C)=O)cc3)s2)c1 ?
hgDAF12 agonist: 9; hcDAF-12 act: 5.6*; ssDAF12 agonist: 0; DAX1 StAR inh: 10*; SMARCA2 activ: 7; DAX1 inh confirm: 9.1*; SF1 AF2mut Luc: 6.6*

What do the screens show for `O=[N+]([O-])c1cccc(I)c1`?
hgDAF12 agonist: 1; hcDAF-12 act: -1; ssDAF12 agonist: -2; DAX1 StAR inh: 0; SMARCA2 activ: -5

What do the screens show for `CCOC(=O)C1CCCN(C(=O)CC(c2ccccc2)c2ccccc2)C1` (stereo unspecified)?
hgDAF12 agonist: 1; hcDAF-12 act: -2; ssDAF12 agonist: -2; DAX1 StAR inh: 0; SMARCA2 activ: 0

Results for O=C(CSc1nc2ccsc2c(=O)n1NC(=O)c1ccccc1)NCc1ccco1 ?
hgDAF12 agonist: 5; hcDAF-12 act: 0; ssDAF12 agonist: -1; DAX1 StAR inh: 0; SMARCA2 activ: 2

What do the screens show for `O=C(Nc1nc(-c2ccc3c(c2)OCCO3)cs1)C1CCCC1`?
hgDAF12 agonist: 8; hcDAF-12 act: 5; ssDAF12 agonist: -1; DAX1 StAR inh: 4.7*; SMARCA2 activ: -3; DAX1 inh confirm: 12*; SF1 AF2mut Luc: 3.9*

What do the screens show for `O=C(Nc1ccc(Cl)cc1)N1CCC(c2ccccc2)C1` (stereo unspecified)?
hgDAF12 agonist: 12*; hcDAF-12 act: 3; ssDAF12 agonist: 1; DAX1 StAR inh: 5.6*; SMARCA2 activ: 0; DAX1 inh confirm: 12*; SF1 AF2mut Luc: 6.6*

What do the screens show for `O=C(/C=C/c1cccc([N+](=O)[O-])c1)N1CCN(C(=O)c2ccco2)CC1`?
hgDAF12 agonist: 1; hcDAF-12 act: -1; ssDAF12 agonist: -2; DAX1 StAR inh: 0; SMARCA2 activ: -5

Results for Cc1cccc(NS(=O)(=O)c2cccc(C(=O)NCC3(N4CCCCC4)CCCCC3)c2)c1 ?
hgDAF12 agonist: 1; hcDAF-12 act: 2; ssDAF12 agonist: -1; DAX1 StAR inh: 5.0*; SMARCA2 activ: -1; DAX1 inh confirm: 3; SF1 AF2mut Luc: 1

How did CO[C@@H]1[C@H](O)CC[C@]2(O)CN(c3ccc(F)cc3)[C@](C)([C@H](O)CC=C(C)C)[C@@H]12 do in these assays?
hgDAF12 agonist: 1; hcDAF-12 act: 1; ssDAF12 agonist: -1; DAX1 StAR inh: 0; SMARCA2 activ: -1

What do the screens show for `C[C@H]1COc2cc(F)ccc2S(=O)(=O)N1C`?
hgDAF12 agonist: -1; hcDAF-12 act: -2; ssDAF12 agonist: -2; DAX1 StAR inh: -1; SMARCA2 activ: -3

What do the screens show for `Nc1c(C(=O)Nc2ccc3c(c2)OCCO3)nnn1Cc1cccc(Br)c1`?
hgDAF12 agonist: 3; hcDAF-12 act: 3; ssDAF12 agonist: -1; DAX1 StAR inh: 9.3*; SMARCA2 activ: 4; DAX1 inh confirm: 9.0*; SF1 AF2mut Luc: 5.9*

Results for COc1cccc(N2CCN(C(=O)c3ccc(CS(=O)c4ccccc4Cl)o3)CC2)c1 (stereo unspecified) ?
hgDAF12 agonist: -4; hcDAF-12 act: -2; ssDAF12 agonist: -1; DAX1 StAR inh: 11*; SMARCA2 activ: -2; DAX1 inh confirm: 14*; SF1 AF2mut Luc: -9

How did Cc1cc(NC(=O)CSc2nnc(-c3cccc(F)c3)n2N)no1 do in these assays?
hgDAF12 agonist: -2; hcDAF-12 act: -1; ssDAF12 agonist: -1; DAX1 StAR inh: 5.2*; SMARCA2 activ: 6; DAX1 inh confirm: 2; SF1 AF2mut Luc: 2

How did NC(=O)C1CC(=O)N(c2ccc(OCC(=O)N3CCCC3)cc2)C1 (stereo unspecified) do in these assays?
hgDAF12 agonist: -1; hcDAF-12 act: -1; ssDAF12 agonist: 0; DAX1 StAR inh: -1; SMARCA2 activ: 0

What do the screens show for `CC(C)C[C@@H]1Cc2[nH]c(=S)[nH]c(=O)c2[C@H](C)O1`?
hgDAF12 agonist: 1; hcDAF-12 act: -1; ssDAF12 agonist: -1; DAX1 StAR inh: 5.8*; SMARCA2 activ: 3; DAX1 inh confirm: 3; SF1 AF2mut Luc: 1

What do the screens show for `O=C(Nc1ccc(Br)cc1Cl)c1ccc2c(=O)n3c(nc2c1)CCC3`?
hgDAF12 agonist: 10; hcDAF-12 act: 0; ssDAF12 agonist: -1; DAX1 StAR inh: 5.1*; SMARCA2 activ: 0; DAX1 inh confirm: 5.2*; SF1 AF2mut Luc: 2.9*

How did COC(=O)[C@]1(CNC(=O)C(F)(F)F)CC(=O)N(C)[C@@H]1c1ccccc1 do in these assays?
hgDAF12 agonist: 5; hcDAF-12 act: 0; ssDAF12 agonist: -1; DAX1 StAR inh: 0; SMARCA2 activ: -1

How did Cc1cc(N(C)C)ccc1N=Nc1ccc(N)cc1 do in these assays?
hgDAF12 agonist: 4; hcDAF-12 act: 1; ssDAF12 agonist: -1; DAX1 StAR inh: 0; SMARCA2 activ: -5

What do the screens show for `Cc1ccc(NC(=O)c2sccc2C)nc1`?
hgDAF12 agonist: 11*; hcDAF-12 act: 5; ssDAF12 agonist: 1; DAX1 StAR inh: 9.7*; SMARCA2 activ: 2; DAX1 inh confirm: 9.2*; SF1 AF2mut Luc: 7.2*

What do the screens show for `O=c1ccoc2ccccc12`?
hgDAF12 agonist: 1; hcDAF-12 act: 1; ssDAF12 agonist: 0; DAX1 StAR inh: 0; SMARCA2 activ: 1

What do the screens show for `C/C(=N\NC(=O)c1nn(C)c(C)c1Br)c1ccc(NC(=O)C2CCCC2)cc1`?
hgDAF12 agonist: 12*; hcDAF-12 act: 4; ssDAF12 agonist: 0; DAX1 StAR inh: 8.9*; SMARCA2 activ: 3; DAX1 inh confirm: 2; SF1 AF2mut Luc: -1
